From PubChem BioAssay
Rab9 promoter act – activators of Rab9 promoter; Huh7 Rab9 promoter-luciferase reporter, luminescence, 24 h; Potency, µM (doses to about 9.22 µM), for the others: top-dose activation, negative = inhibition, most hits filed as activators; 320,000 tested, 2.8% active; also: % of control where 0% means no effect; nearly all actives have a fitted effect of over 60% in size
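Huh7 cells stably carrying a Rab9 promoter-luciferase reporter, 1500 cells per well in OP-MEM I with 10% FBS, treated with compound 24 hours at 37C. Luciferase activity read by luminescence after 10 minutes with Amplite reagent.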
FLuc counter – inhibits or activates purified firefly luciferase, miR-21 counter-screen; AID 588342; Potency, µM (series often up to 57.5 µM), for the others: at the highest dose activity change, negative = inhibition, hits mostly inhibitors; 360,000 tested, 6.9% active; purified FLuc, Km substrates, luminescence inhibition; P08659;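 also: plate controls were vehicle for no effect and reference inhibitor for full effect; nearly all actives have a fitted effect of over 55% in size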
Target sequence (P08659 whole entry, looked up): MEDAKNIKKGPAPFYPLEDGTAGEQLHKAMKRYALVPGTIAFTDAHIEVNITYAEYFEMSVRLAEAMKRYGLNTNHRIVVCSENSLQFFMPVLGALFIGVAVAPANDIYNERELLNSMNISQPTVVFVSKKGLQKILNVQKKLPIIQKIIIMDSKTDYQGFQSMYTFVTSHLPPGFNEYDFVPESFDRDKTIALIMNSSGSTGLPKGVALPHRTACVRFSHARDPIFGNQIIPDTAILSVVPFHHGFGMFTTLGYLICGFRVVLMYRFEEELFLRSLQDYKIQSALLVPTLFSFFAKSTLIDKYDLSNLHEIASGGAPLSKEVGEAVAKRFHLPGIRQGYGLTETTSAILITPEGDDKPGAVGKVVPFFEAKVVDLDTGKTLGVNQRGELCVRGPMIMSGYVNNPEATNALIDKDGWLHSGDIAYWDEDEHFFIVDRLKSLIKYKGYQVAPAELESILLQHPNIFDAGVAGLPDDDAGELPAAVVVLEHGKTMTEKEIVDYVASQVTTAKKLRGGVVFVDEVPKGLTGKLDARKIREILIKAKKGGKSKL
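Biochemical qHTS of compounds, final roughly 60 µM downward over six points, against 10 nM purified firefly luciferase using Km concentrations of substrates (10 uM D-luciferin, 10 uM ATP) in Tris acetate pH 7.5 buffer; luminescence output.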
NPC1 promoter act – activates the NPC1 promoter; 320,000 tested, 2.4% active; Huh7 NPC1 promoter luciferase reporter, 24 h; Potency, µM (doses to about 9.22 µM), inactives show at the highest dose activation, hits mostly activators; also: % of control where 0% means no effect; nearly all actives have a fitted effect of over 60% in size
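Quantitative HTS used a cell-based reporter: Huh7 cells stably bearing the NPC1 promoter upstream of luciferase were treated with compounds for 24 h, and promoter activation was read as luminescence.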
ELG1 repair inh – inhibitors of ELG1-dependent DNA repair in HEK293T cells | HEK293T ELG1-luciferase reporter, luminescence, 16 h; DNA damage induced by 5-fluorouridine | Potency, µM (highest dose often 46.1 µM), without a hit: top-dose activity change, negative = inhibition, hits mostly inhibitors | 330,000 tested, 2.3% active; also: % is scaled to controls: 0 for no effect and ±100 for the full control effect; nearly all actives have a fitted effect of over 55% in size
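5-Fluorouridine DNA damage + compound/DMSO, 2,000 cells/well, 16 h, 37 °C/5% CO2. ONE-Glo, 30 min RT, luminescence. Readout = decrease in reporter signal.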
SMN2 splice enh – increases expression of the SMN2 splice variant; 210,000 tested, 2.8% active; HEK293 SMN2-luciferase splicing reporter, luminescence, 30-36 h; Potency, µM (doses to about 46.1 µM), inactives show at the highest dose activity change, positive = activation, hits mostly activators; also: % of control where 0% means no effect; nearly all actives have a fitted effect of over 55% in size
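qHTS luciferase splicing reporter: luminescence rises when SMN2 exon 7 is included in transfected HEK293 cells. Compound exposure lasted 30-36 h at 37C, with 4.5 mM final sodium butyrate as control, followed by a ONE-Glo read.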
ELG1 genotoxic – genotoxicity induction in ELG1-luciferase HEK293T cells | HEK293T ELG1-luciferase reporter, luminescence, 16 h | Potency, µM (doses to about 46 µM), inactives show top-dose activity change, positive = activation, most hits filed as activators | 330,000 tested, 1.3% active; also: % of control where 0% means no effect; nearly all actives have a fitted effect of over 60% in size
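Step 1: seed 2,000 HEK293T ELG1-luciferase cells per well. Step 2: add compound or DMSO, incubate 16 hr at 37 °C. Step 3: ONE-Glo, 30 min at room temperature, read luminescence.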
An asterisk follows results filed as active; ? = inconclusive; nt = no result given; [ ] = another dose, or the depositor's remark. A selection: hits, their analogues and other compounds. The true share with any hit is near 9.2%. Calls follow the shape of the dose curve; as a rule, active = well fitted curve in the direction sought with a large enough effect; inconclusive = small, poorly fitted or top-dose-only effect, or another doubt; inactive = no such curve, though single readings can be large; an effect the other way counts as inactive or inconclusive. Potency is read from the fitted curve at half-maximal effect.

SMILES | Rab9 promoter act | FLuc counter | NPC1 promoter act | ELG1 repair inh | SMN2 splice enh | ELG1 genotoxic
Cn1c(=O)[nH]c2ncccc21 | -2% | 0% | -2% | ? | nt | 1%
Cc1cccc(NC(=O)c2c(Br)sc3c2CCCC3)c1 | nt | ? | nt | nt | -18% | nt
CCOC(=O)Cn1c(S(=O)(=O)Cc2cccc(F)c2)nc(-c2ccccc2)c1-c1ccccc1 | 0% | 4% | -5% | 3% | 46% | -8%
O=c1oc2ccccc2c(N2CCN(c3ccc(F)cc3)CC2)c1CN1CCCC1 | nt | 0% | nt | nt | -6% | nt
CC1(C)Cc2c(c(N3CCOCC3)nc3sc(C(N)=O)c(N)c23)CO1 | 3% | -7% | -1% | 5.2µM* | nt | 1%
O=C(/C=C/c1ccccc1)c1ccc(NC2=NCCCS2)cc1 | ? | 4.3µM* | ? | ? | 20% | ?
CCn1c(Cc2ccccc2)nnc1SCC(=O)Nc1ccc(N2CCOCC2)c(Cl)c1 | -2% | 15µM* | 11% | -4% | -35% | 12%
Cc1cc(C)n2nc(C(=O)NCCc3ccccc3)nc2n1 | 22% | ? | ? | ? | 26% | 23µM*
COc1ccc(-n2nc3cc(C)c(N)cc3n2)cc1Cl | 2.8µM* | 1.1µM* | 2.2µM* | ? | nt | ?
COc1ccc(NC(=O)Nc2nnc(-c3ccccc3F)s2)cc1 | 2.8µM* | -3% | ? | ? | 14% | 1%
Cc1ccc(-c2cc(C(=O)N/N=C/C=C/c3ccccc3)n[nH]2)s1 | -2% | 9.5µM* | -3% | -28% | -30% | -2%
O=C(Nc1ccccc1NC(=O)NC1CCCCC1)NC1CCCCC1 | -7% | ? | -5% | 11% | -78% | -31%
CC(=O)N1CCC2(CCCN(C(=O)Nc3cccc(C#N)c3)C2)CC1 | nt | nt | nt | nt | 7% | nt
Cc1nc2scc(-c3ccccc3)c2c(=O)n1N=C1C=CC(=O)C=C1 | ? | 19µM* | 23% | ? | nt | ?
O=C(/C=C/c1ccccc1[N+](=O)[O-])Oc1ccccc1 | -1% | 6.7µM* | -6% | 8% | nt | 0%
CCOC(=O)C1=C(c2ccccc2)NC(N)=NC1c1ccc(OCc2ccc(Cl)cc2)c(OC)c1 (stereo not given) | 2% | 13µM* | 1% | 15% | nt | -5%
CCOc1ccc(-n2c(=S)sc3c(=O)[nH]c(SCC(=O)N4CCC(C)CC4)nc32)cc1 | -6% | 1% | 6% | -10% | -48% | -1%
Cc1nn(Cc2ccc([N+](=O)[O-])cc2)c(=O)n1-c1cccc(Cl)c1 | -4% | 1% | -1% | -14% | -2% | -2%
COc1ccc(C(=O)COC(=O)CCCC(=O)Nc2ccc(C(C)=O)cc2)cc1 | nt | 5.4µM* | nt | nt | 9% | nt
Cc1ccc(NC(=O)NCc2c(C)nn(C)c2C)cc1Cl | 4µM* | 24µM* | ? | ? | 16µM* | ?
N#Cc1nc(-c2cccc3ccccc23)oc1N1CCCCC1 | ? | ? | ? | 59% | 8% | 16%
O=C(CSC(=S)N1CCSCC1)c1ccccc1 | 1.3µM* | 4.3µM* | 1.3µM* | ? | 13µM* | ?
Cc1ccc(-c2nn(-c3ccc(F)cc3)cc2C(=O)NCCCN2CCCC2=O)cc1 | 3% | 11µM* | 1% | ? | nt | -7%
CN(NS(=O)(=O)c1ccc(Cl)cc1)c1nc(C(F)(F)F)nc2ccccc12 | 0% | ? | 2% | 23µM* | -46% | -17%
Cc1ccc(Cn2ncc3c(NCCN(C)C)ncnc32)cc1 | -2% | 3% | -4% | 16% | nt | 1%
SMILES | Rab9 promoter act | FLuc counter | NPC1 promoter act | ELG1 repair inh | SMN2 splice enh | ELG1 genotoxic
C/C(=N\NC(=O)c1ccccc1)c1ccc(NC(=O)c2cccs2)cc1 | ? | ? | 28% | ? | nt | ?
CC(C)COc1ccc(/C=C2/Sc3ccccc3C2=O)cc1 | 22% | 1.3µM* | ? | ? | ? | ?
CC(Sc1nc2ccccc2[nH]1)C(=O)Nc1ccc2c(c1)OCCO2 (stereo not given) | 0% | 21µM* | -2% | 5% | -5% | 0%
COc1ccccc1C1C=C(c2ccc(Cl)cc2)Nc2nc(-c3ccc(Cl)cc3)nn21 (stereo not given) | nt | -8% | nt | nt | -29% | nt
CCOc1ccc(CCNc2nc3ccccc3n3cnnc23)cc1OCC | -8% | -11% | -5% | 21µM* | nt | 0%
COc1ccc(OCCC(=O)OCC(=O)NCCc2ccccc2)cc1 | -5% | -7% | -3% | -11% | 5% | 1%
NC(=O)c1c(NC(=O)C2CCCO2)sc2c1CCC2 (stereo not given) | 3% | -2% | 4% | -2% | 0% | -2%
O=C(Nc1ccc2c3c(cccc13)CC2)c1ccco1 | 17% | 17µM* | 20% | ? | nt | ?
CS(=O)(=O)c1ccc(Cl)c(NC(=O)C2CCCCN2S(=O)(=O)c2ccccc2)c1 (stereo not given) | -6% | 2% | 0% | -1% | nt | -3%
N#C/C(=C/c1ccco1)c1nc2ccccc2s1 | 3.5µM* | 1.9µM* | 18% | ? | ? | 16µM*
CCCN(Cc1cccs1)C(=O)Nc1cc(C)ccc1OC | nt | 2% | nt | nt | nt | nt
Cn1c(-c2ccccc2)cc2onc(-c3ccccc3)c2c1=O | 40µM* | 0.17µM* | 0.079µM* | ? | nt | ?
Cc1nc(Nc2ccccc2)sc1C(=O)c1ccc(F)cc1 | ? | 19µM* | ? | ? | nt | 15%
O=C(CSc1nnnn1-c1ccccc1)Nc1nsc(-c2ccccc2)n1 | -5% | -1% | 1% | 2% | -1% | 5%
COc1cc(-c2noc(-c3cccc(Cl)c3)n2)cc(OC)c1OC | 6% | -5% | 2% | 13% | -12% | -6%
O=C(Cn1c(SCc2ccccc2F)nc2ccncc21)Nc1ccccc1C(F)(F)F | nt | ? | nt | nt | 0% | nt
CCOc1ccc(C(=O)Nn2cnnc2)cc1 | 1% | -4% | 12% | 22% | -2% | 1%
c1ccc(-c2nc(NCc3cccnc3)c3oc4ccccc4c3n2)cc1 | 10% | ? | -3% | 23µM* | -4% | -7%
Cn1c(-c2ccccc2)c(/C=N/NC(=O)c2ccc(O)cc2)c2ccccc21 | ? | 0.95µM* | ? | ? | nt | ?
Cc1ccccc1-c1nc2sc(C)c(C)c2c(=O)o1 | -1% | 7.6µM* | -2% | ? | nt | 3%
Cc1ccnc2nc(C(=O)Nc3ccc4c(c3)OCO4)nn12 | 1.6µM* | 11µM* | 1.8µM* | ? | 11µM* | 2.6µM*
